Screening data deposited in PubChem BioAssay by National Center for Advancing Translational Sciences (NCATS).
Rows were chosen to be rich in hits. Some 11% of all compounds tested hit in one or more screens of this group.
MCF10A rereplic = inducers of DNA re-replication in MCF 10A breast cells | Potency, µM (highest dose often 46.1 µM), usual class: activators | MCF 10A DNA re-replication, Hoechst nuclear intensity, 48 h | AID 624296 | actives 2.9% (n = 350,000); further: nearly all actives have a fitted effect of over 50% in size
Gal4-VP16 FLuc = counter-screen for ROR gamma inhibitors: Gal4-VP16 reporter; Drosophila S2 Gal4-VP16 UAS-luciferase, luminescence, 20 h; Potency, µM (series often up to 53.6 µM), actives largely listed as inhibitors; actives 3.5% (n = 310,000); AID 2546;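 further: Gal4-VP16 expression switched on by copper sulfate through the metallothionein promoter; nearly all actives have a fitted effect of over 50% in size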
RORg inh = ROR gamma (mouse) transcription inhibition. P51450. Drosophila S2 Gal4-RORgamma UAS-luciferase reporter, 20 h. Potency, µM (titrated, usually from 53.6 µM), most hits filed as inhibitors. actives 5.4% (n = 310,000). AID 2551; further: nearly all actives have a fitted effect of over 60% in size
Target sequence (P51450 whole entry, looked up, the tested form may be a part): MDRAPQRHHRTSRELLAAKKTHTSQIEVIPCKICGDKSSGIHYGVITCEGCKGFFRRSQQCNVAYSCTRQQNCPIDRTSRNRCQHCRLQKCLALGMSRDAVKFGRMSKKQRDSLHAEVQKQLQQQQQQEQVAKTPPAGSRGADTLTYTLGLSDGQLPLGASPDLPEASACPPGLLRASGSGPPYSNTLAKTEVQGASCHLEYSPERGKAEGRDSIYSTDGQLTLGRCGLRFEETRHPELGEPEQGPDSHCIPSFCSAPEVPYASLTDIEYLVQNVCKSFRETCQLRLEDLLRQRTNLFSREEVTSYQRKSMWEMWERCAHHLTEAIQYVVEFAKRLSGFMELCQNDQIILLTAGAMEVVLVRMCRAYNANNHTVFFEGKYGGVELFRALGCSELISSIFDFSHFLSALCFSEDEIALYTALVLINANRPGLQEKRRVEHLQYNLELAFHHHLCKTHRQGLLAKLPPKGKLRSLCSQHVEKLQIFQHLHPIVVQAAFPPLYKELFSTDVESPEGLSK
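A Gal4/UAS one-hybrid system in insect cells: metallothionein-promoter Gal4–ROR gamma fusion plus Photinus luciferase reporter. Copper sulfate 700 uM final, 20 hr ambient incubation, luminescent detection after 10 min with reagent.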
SW480 rereplic = inducers of DNA re-replication in SW480 colon cancer cells. SW480 DNA re-replication, Hoechst DNA content imaging, 48 h. Potency, µM (titrated, usually from 46.1 µM), usual class: activators. actives 1.8% (n = 340,000). AID 624297; further: nearly all actives have a fitted effect of over 55% in size
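Image-based read-out: total Hoechst fluorescence of nuclei (405 nm excitation, 500-530 nm emission), with hits raising the fraction of high-intensity nuclei. SW480 colon cells incubated 48 hr with compounds at 37 C.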
IL1B secr inh = blocks inflammasome-driven IL-1 beta release. THP-1 LPS/ATP IL-1B secretion, AlphaLISA, 16 h; stronger effect = lower value. activity change, % at 57.5 µM. actives 4.7% (n = 360,000). AID 743279; in the data active means activity change below about -50%; inconclusive means mostly about -30% to -49%
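Secreted IL-1B measured by AlphaLISA bead assay after 16 h compound exposure of THP-1 cells; compounds (final up to 57.5 uM) added 1 h before LPS (250 ng/mL) and ATP (1.25 mM) stimulation; lower signal means less secretion.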
Hits are given with their value; – = inactive; ? = inconclusive; · = no result given; [ ] = dose if it differs, or a comment. Unless noted, the call rests on the fitted dose curve; in most records, active means well fitted curve in the direction sought with a large enough effect; inconclusive means small, poorly fitted or top-dose-only effect, or another doubt; inactive means no such curve, though single readings can be large; an effect the other way counts as inactive or inconclusive.

SMILES | MCF10A rereplic | Gal4-VP16 FLuc | RORg inh | SW480 rereplic | IL1B secr inh
COc1cc(CNC(C)c2ccccc2)cc(Cl)c1OCC(=O)Nc1ccccc1 (stereo unspecified) | – | ? | – | – | –
Nc1ccccc1C(=O)NCC1(c2ccccc2)CCCC1 | ? | – | – | – | –
O=C(c1ccccc1)N1CCC(c2nc(-c3ccc(S(=O)(=O)NCC4CCCO4)cc3)no2)CC1 (stereo unspecified) | ? | 8.91µM | – | – | -72.0
CCN(CC)S(=O)(=O)c1ccc(-c2nnc3sc4cccc(C)c4n23)cc1 | – | – | 2.24µM | – | –
CCOC(=O)C1=C(C)NC(SC)=C(C#N)C1CC(C)C (stereo unspecified) | ? | – | – | 7.3µM | ?
O=C1/C(=C\c2ccccc2)CN(C(=O)CCN2CCCCC2)C/C1=C/c1ccccc1 | ? | · | · | ? | -67.1
CCN(CC)CCCNc1oc(/C=C/c2ccccc2)nc1C#N | ? | – | – | 21µM | –
CC(C)c1ccc(CN(C(=O)/C=C/c2ccco2)C2CCS(=O)(=O)C2)cc1 (stereo unspecified) | – | – | – | – | -86
CCN(CC)c1ccc2cc(C(C)=O)c(=O)oc2c1 | 10µM | – | – | 21µM | –
CCOC(=O)CN1NC2(CCC(C(C)(C)C)CC2)NC1=S (stereo unspecified) | – | ? | 10µM | –[9.22 µM] | –
CCCCCCCC/C=C\CCCCCCCC(=O)OCC(CO)OC(=O)CCCCCCC/C=C\CCCCCCCC (stereo unspecified) | · | – | – | · | ·
CC(C)CNS(=O)(=O)c1cc(C(=O)OCC(=O)c2ccc3c(c2)OCCO3)c(Cl)cc1Cl | ? | – | – | – | -239.7
COC(=O)[C@H](CCCN=C(N)N)NC(=O)CCCc1c(-c2ccccc2)[nH]c2c(F)cc(F)cc12 | · | – | – | · | ·
CC(C)=CCCC(C)C1CC[C@@]2(C)C3=C(CC[C@@]12C)C1(C)CCC(O)C(C)(C)C1CC3 (stereo partly specified) | · | – | – | · | ·
N#Cc1c(N)sc(=S)c2c1CCCC2 | – | – | – | –[9.22 µM] | –
O=C(NCCCN1CCOCC1)c1cc(-c2ccc(Br)cc2)on1 | – | – | ? | – | -62.4
COc1cc(OC)c(/C=N/NC(=O)c2ccncc2)cc1Br | – | – | – | – | –
CN1N=C2c3ccccc3CCCC2C1c1ccc(F)cc1 (stereo unspecified) | ? | – | ? | 21µM | –
CC1(C)CCc2cc(-c3ccnc(=S)[nH]3)ccc2O1 | – | 3.2µM | 1.8µM | – | –
C[C@H](NC(=O)c1[nH]cnc1C(=O)N[C@H](C)c1ccccc1)c1ccccc1 | – | · | · | – | –
COc1ccc(-c2cc(=O)n(-c3ccc([N+](=O)[O-])cc3)[nH]2)cc1 | 16µM | – | –[10 µM] | – | –
CN(C)C(CNC(=O)c1cc(-c2ccco2)nc2ccccc12)c1ccccc1 (stereo unspecified) | – | · | · | – | –
CCCS(=O)(=O)NC(=O)C1(C)CCCN(C(=O)c2oc3ccccc3c2C)C1 (stereo unspecified) | · | · | · | · | –
CCn1c(=S)[nH]c2sc3c(c2c1=O)CCCC3 | – | 0.631µM | 0.447µM | – | –
O=S1(=O)CC(N2CCCCC2)CN1Cc1cn(Cc2cccc(C(F)(F)F)c2)nn1 (stereo unspecified) | · | · | · | · | –
SMILES | MCF10A rereplic | Gal4-VP16 FLuc | RORg inh | SW480 rereplic | IL1B secr inh
COc1cc(CNCc2cccc3ccccc23)cc(OC)c1 | – | – | – | – | –
CCNC(=S)N/N=C(\C)c1ccc(Cl)s1 | – | 1.4µM | 0.71µM | – | –
Cc1onc(-c2ccccc2)c1C(=O)NCc1ccc2c(c1)OCO2 | ? | – | ? | – | –
CCN1C(=O)CC(c2ccccc2)N(C2CCCC2)c2nc(Nc3ccc(C(=O)NC4CCN(C)CC4)cc3OC)ncc21 (stereo unspecified) | ? | · | · | – | -77
CC1=CC(C)(C)N2C(=O)C3(C(C#N)=C(N)Oc4cc(O)ccc43)c3c(C)c(C)cc1c32 (stereo unspecified) | – | – | 2.82µM | – | -73.3
N#Cc1ccc(-c2ccc(OCC(O)Cn3nnc4ccccc43)cc2)cc1 (stereo unspecified) | ? | ? | – | – | -59.4
CC(Oc1ccccc1)C(=O)NNC(=O)c1ccccn1 (stereo unspecified) | – | ? | 7.9µM | ? | –
Cc1ccc(-n2nnnc2SC(C)C(=O)Nc2ccc(Cl)cn2)cc1 (stereo unspecified) | – | – | – | – | -57
COc1ccc(S(=O)(=O)Nc2ccc(F)cc2)cc1N(C)S(=O)(=O)c1ccc(Cl)cc1 | ? | – | – | – | -93.8
NC(=O)c1ccnc2c(O)cccc12 | – | · | · | – | ·
CC(C)C[C@H]1CN(CCCC[C@H]2CNC(=O)C(=O)N2CCc2ccccc2)C(=O)C(=O)N1CCc1ccccc1 | · | · | · | · | –
CC(C)(C)OC(=O)N1CCC(c2c(C(=O)NCC3CCN(C4CCCC4)C3)cnn2-c2ccccc2)CC1 (stereo unspecified) | – | – | – | ? | –
CC1(C(=O)NCC2CC2)Cc2c(-c3ccc4c(c3)OCO4)ccnc2O1 (stereo unspecified) | · | · | · | · | –
O=C(Nc1nnc(-c2ccco2)o1)C1CC1 | – | ? | 10µM | – | –
CCc1ccc(OCC(=O)NNC(=S)NC(=O)C2CCCCC2)c(Br)c1 | – | – | 10µM | – | –
CCc1ccc(NC(=O)c2ccc(C3SCC(=O)N3CCc3ccccc3)cc2)cc1 (stereo unspecified) | – | – | – | – | –
O=C(COc1ccc2ccccc2c1Br)NC(=S)Nc1cccc(CO)c1 | ? | 10µM | 7.9µM | 2.9µM | –
NS(=O)(=O)c1ccc(CCNCc2cc(Br)ccc2OCc2ccccc2)cc1 | ? | 15.8µM | ? | ? | -54.0
CSCc1nnc(NC(=O)c2ccc(S(=O)(=O)N(CC(C)C)CC(C)C)cc2)o1 | · | 0.63µM | 0.28µM | · | ·
CC1(C(=O)NS(=O)(=O)Cc2cccc(Cl)c2)CCN1C(=O)C/C=C/c1ccccc1 (stereo unspecified) | · | · | · | · | –
O=C(NC(=S)NNC(=O)c1ccco1)c1ccc(Br)cc1 | – | ? | 12.6µM | – | –
